Numbering of substitutions follows the chain as printed.
Experiments:
Experiment in all cases: PBM; 200 nM protein, PBS
Conditions in all cases: dsDNA, one strand shown
HOXB9 = HOXB9 (Homo sapiens, UniProt P17482 171-250, T197M)
VENTX = biological target: T1, VENTX (Homo sapiens, UniProt O95231 78-163)
T1 sequence: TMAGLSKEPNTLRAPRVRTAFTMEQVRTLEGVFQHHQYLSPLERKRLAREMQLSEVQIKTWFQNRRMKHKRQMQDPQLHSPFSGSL

HOXA7 [1] = biological target: HOXA7 (Homo sapiens, UniProt P31268 116-202)
PAX4 [2] = biological target: T2, PAX4 (Homo sapiens, UniProt O43316 9-242, R200K)
T2 sequence: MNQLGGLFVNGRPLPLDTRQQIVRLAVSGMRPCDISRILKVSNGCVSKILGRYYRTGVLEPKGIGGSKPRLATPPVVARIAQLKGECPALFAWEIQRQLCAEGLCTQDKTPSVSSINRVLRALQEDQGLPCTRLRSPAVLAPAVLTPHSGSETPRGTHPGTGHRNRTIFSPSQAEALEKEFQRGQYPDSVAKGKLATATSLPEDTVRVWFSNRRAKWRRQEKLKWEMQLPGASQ

PAX4 [3] = biological target: T3, PAX4 (Homo sapiens, UniProt O43316 9-242)
T3 sequence: T2 sequence with K192R

HOXA2 [4] = biological target: HOXA2 (Homo sapiens, UniProt O43364 129-215, R185K)
Chain of HOXA2 (Homo sapiens, UniProt O43364 129-215, R185K) (O43364 129-215 R185K): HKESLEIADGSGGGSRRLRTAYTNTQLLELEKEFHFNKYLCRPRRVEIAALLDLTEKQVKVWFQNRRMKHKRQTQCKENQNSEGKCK

HOXC10 = HOXC10 (Homo sapiens, UniProt Q9NYD6 254-340, K271E)
Chain of HOXC10 (Q9NYD6 254-340 K271E): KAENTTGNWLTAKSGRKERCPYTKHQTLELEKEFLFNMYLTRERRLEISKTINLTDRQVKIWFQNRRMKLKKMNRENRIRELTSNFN

VAX1 = VAX1 (Homo sapiens, UniProt Q5SQQ9 86-172)
Chain of VAX1 (Q5SQQ9 86-172): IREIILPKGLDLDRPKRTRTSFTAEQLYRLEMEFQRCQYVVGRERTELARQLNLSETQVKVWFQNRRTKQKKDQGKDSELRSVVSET

PAX4 [5] = biological target: T4, PAX4 (Homo sapiens, UniProt O43316 9-242, R227W)
T4 sequence: T2 sequence with K192R, R219W

HOXA2 [6] = biological target: HOXA2 (Homo sapiens, UniProt O43364 129-215, Y150S)
Chain of HOXA2 (Homo sapiens, UniProt O43364 129-215, Y150S) (O43364 129-215 Y150S): as the sequence (O43364 129-215 R185K) above, with Y22S, K57R counted along it

HOXA7 [7] = biological target: HOXA7 (Homo sapiens, UniProt P31268 116-202, W177C)
Chain of HOXA7 (Homo sapiens, UniProt P31268 116-202, W177C) (P31268 116-202 W177C): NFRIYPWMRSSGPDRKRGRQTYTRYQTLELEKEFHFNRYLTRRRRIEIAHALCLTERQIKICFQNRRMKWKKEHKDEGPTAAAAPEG

HOXA2 [8] = biological target: HOXA2 (Homo sapiens, UniProt O43364 129-215)
Chain of HOXA2 (Homo sapiens, UniProt O43364 129-215) (O43364 129-215): as the sequence (O43364 129-215 R185K) above, with K57R counted along it

HOXB6 = HOXB6 (Homo sapiens, UniProt P17509 132-218)
Chain of HOXB6 (P17509 132-218): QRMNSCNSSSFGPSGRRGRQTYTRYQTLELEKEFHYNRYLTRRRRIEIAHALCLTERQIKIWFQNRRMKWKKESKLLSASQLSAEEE

Chain of HOXA7 (Homo sapiens, UniProt P31268 116-202) (P31268 116-202): as the sequence (P31268 116-202 W177C) above, with C62W counted along it
Chain of HOXB9 (P17482 171-250 T197M): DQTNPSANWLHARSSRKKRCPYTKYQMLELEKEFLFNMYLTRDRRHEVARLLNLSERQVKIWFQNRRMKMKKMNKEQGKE

| Sequence | binding signal (HOXB9) | binding signal (VENTX) | binding signal (HOXA7 [1]) | binding signal (PAX4 [2]) | binding signal (PAX4 [3]) | binding signal (HOXA2 [4]) | binding signal (HOXC10) | binding signal (VAX1) | binding signal (PAX4 [5]) | binding signal (HOXA2 [6]) | binding signal (HOXA7 [7]) | binding signal (HOXA2 [8]) | binding signal (HOXB6) |
| --- | --- | --- | --- | --- | --- | --- | --- | --- | --- | --- | --- | --- | --- |
| CTAATTAC | 10.1 upbm affinity estimate (log intensity, higher = more binding, comparable within an allelic series) | 13.2 upbm affinity estimate (log intensity, higher = more binding, comparable within an allelic series) | 11.9 upbm affinity estimate (log intensity, higher = more binding, comparable within an allelic series) | 12 upbm affinity estimate (log intensity, higher = more binding, comparable within an allelic series) | 12.5 upbm affinity estimate (log intensity, higher = more binding, comparable within an allelic series) | 14 upbm affinity estimate (log intensity, higher = more binding, comparable within an allelic series) | 12 upbm affinity estimate (log intensity, higher = more binding, comparable within an allelic series) | 14 upbm affinity estimate (log intensity, higher = more binding, comparable within an allelic series) | 11.1 upbm affinity estimate (log intensity, higher = more binding, comparable within an allelic series) | 10.9 upbm affinity estimate (log intensity, higher = more binding, comparable within an allelic series) | 8.84 upbm affinity estimate (log intensity, higher = more binding, comparable within an allelic series) | 13.4 upbm affinity estimate (log intensity, higher = more binding, comparable within an allelic series) | 12.3 upbm affinity estimate (log intensity, higher = more binding, comparable within an allelic series) |
| ATAATTAG | 10.2 upbm affinity estimate (log intensity, higher = more binding, comparable within an allelic series) | 12.9 upbm affinity estimate (log intensity, higher = more binding, comparable within an allelic series) | 11.8 upbm affinity estimate (log intensity, higher = more binding, comparable within an allelic series) | 12 upbm affinity estimate (log intensity, higher = more binding, comparable within an allelic series) | 12.7 upbm affinity estimate (log intensity, higher = more binding, comparable within an allelic series) | 13.8 upbm affinity estimate (log intensity, higher = more binding, comparable within an allelic series) | 11.8 upbm affinity estimate (log intensity, higher = more binding, comparable within an allelic series) | 13.8 upbm affinity estimate (log intensity, higher = more binding, comparable within an allelic series) | 11.3 upbm affinity estimate (log intensity, higher = more binding, comparable within an allelic series) | 11 upbm affinity estimate (log intensity, higher = more binding, comparable within an allelic series) | 9.08 upbm affinity estimate (log intensity, higher = more binding, comparable within an allelic series) | 13.1 upbm affinity estimate (log intensity, higher = more binding, comparable within an allelic series) | 12.2 upbm affinity estimate (log intensity, higher = more binding, comparable within an allelic series) |
| CAATTACC | – | – | 11.4 upbm affinity estimate (log intensity, higher = more binding, comparable within an allelic series) | – | – | 13.1 upbm affinity estimate (log intensity, higher = more binding, comparable within an allelic series) | – | 12.8 upbm affinity estimate (log intensity, higher = more binding, comparable within an allelic series) | – | – | 8.84 upbm affinity estimate (log intensity, higher = more binding, comparable within an allelic series) | – | 11.8 upbm affinity estimate (log intensity, higher = more binding, comparable within an allelic series) |
| GTAATTGA | – | – | 11.2 upbm affinity estimate (log intensity, higher = more binding, comparable within an allelic series) | – | – | 12.9 upbm affinity estimate (log intensity, higher = more binding, comparable within an allelic series) | – | 12.8 upbm affinity estimate (log intensity, higher = more binding, comparable within an allelic series) | – | 10.7 upbm affinity estimate (log intensity, higher = more binding, comparable within an allelic series) | 8.88 upbm affinity estimate (log intensity, higher = more binding, comparable within an allelic series) | 12.1 upbm affinity estimate (log intensity, higher = more binding, comparable within an allelic series) | – |
| CAATTATG | – | – | – | – | – | – | – | – | – | – | – | – | 11.7 upbm affinity estimate (log intensity, higher = more binding, comparable within an allelic series) |
| CAATTAGC | – | 13.1 upbm affinity estimate (log intensity, higher = more binding, comparable within an allelic series) | 11.3 upbm affinity estimate (log intensity, higher = more binding, comparable within an allelic series) | 11.6 upbm affinity estimate (log intensity, higher = more binding, comparable within an allelic series) | 12.2 upbm affinity estimate (log intensity, higher = more binding, comparable within an allelic series) | 13.6 upbm affinity estimate (log intensity, higher = more binding, comparable within an allelic series) | – | 13.5 upbm affinity estimate (log intensity, higher = more binding, comparable within an allelic series) | 10.8 upbm affinity estimate (log intensity, higher = more binding, comparable within an allelic series) | 10.7 upbm affinity estimate (log intensity, higher = more binding, comparable within an allelic series) | 8.77 upbm affinity estimate (log intensity, higher = more binding, comparable within an allelic series) | 12.6 upbm affinity estimate (log intensity, higher = more binding, comparable within an allelic series) | – |
| CTCAATTA | – | – | – | – | – | 13 upbm affinity estimate (log intensity, higher = more binding, comparable within an allelic series) | – | 12.9 upbm affinity estimate (log intensity, higher = more binding, comparable within an allelic series) | – | 10.8 upbm affinity estimate (log intensity, higher = more binding, comparable within an allelic series) | – | 12.1 upbm affinity estimate (log intensity, higher = more binding, comparable within an allelic series) | – |
| ACTAATTG | – | 12.9 upbm affinity estimate (log intensity, higher = more binding, comparable within an allelic series) | – | 11.5 upbm affinity estimate (log intensity, higher = more binding, comparable within an allelic series) | 12.1 upbm affinity estimate (log intensity, higher = more binding, comparable within an allelic series) | 13.3 upbm affinity estimate (log intensity, higher = more binding, comparable within an allelic series) | – | 13.3 upbm affinity estimate (log intensity, higher = more binding, comparable within an allelic series) | 10.8 upbm affinity estimate (log intensity, higher = more binding, comparable within an allelic series) | 10.8 upbm affinity estimate (log intensity, higher = more binding, comparable within an allelic series) | – | 12.4 upbm affinity estimate (log intensity, higher = more binding, comparable within an allelic series) | – |

— PMC11006913
